Calls of active or inactive are those of the source. Unless noted, the rule behind the calls is not given here.
Assays:
[1] = compounds binding Alexa647 anti-His antibody – biochemical, small-molecule microarray, 635 nm fluorescence, artefact control for SMM control protein annotation, primary screen (AID 1128); settings: higher = more signal;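 note: score merges feature fluorescence with signal-to-noise for each printed compound spot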
[2] = tested on: Human papillomavirus type 1a E7 protein (residues 1-88); assay: HPV1a E7 small-molecule binders, primary screen, biochemical, small-molecule microarray, residues 1-88, 635 nm (AID 1129); settings: small-molecule microarray binding, fluorescence 635 nm; higher = more signal
[3] = molecular target: Focal adhesion kinase 1 (Homo sapiens) (UniProt Q05397); assay: PTK2 protein binding on printed compound slides – biochemical, small-molecule microarray, 635/667 nm fluorescence, BSA, DTT, primary screen (AID 1130); settings: 635 nm fluorescence, higher = more signal;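 note: composite of spot emission at 667 nm and signal to noise over triplicate slides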
Focal adhesion kinase 1 (Homo sapiens), sequence (Q05397 whole entry, looked up): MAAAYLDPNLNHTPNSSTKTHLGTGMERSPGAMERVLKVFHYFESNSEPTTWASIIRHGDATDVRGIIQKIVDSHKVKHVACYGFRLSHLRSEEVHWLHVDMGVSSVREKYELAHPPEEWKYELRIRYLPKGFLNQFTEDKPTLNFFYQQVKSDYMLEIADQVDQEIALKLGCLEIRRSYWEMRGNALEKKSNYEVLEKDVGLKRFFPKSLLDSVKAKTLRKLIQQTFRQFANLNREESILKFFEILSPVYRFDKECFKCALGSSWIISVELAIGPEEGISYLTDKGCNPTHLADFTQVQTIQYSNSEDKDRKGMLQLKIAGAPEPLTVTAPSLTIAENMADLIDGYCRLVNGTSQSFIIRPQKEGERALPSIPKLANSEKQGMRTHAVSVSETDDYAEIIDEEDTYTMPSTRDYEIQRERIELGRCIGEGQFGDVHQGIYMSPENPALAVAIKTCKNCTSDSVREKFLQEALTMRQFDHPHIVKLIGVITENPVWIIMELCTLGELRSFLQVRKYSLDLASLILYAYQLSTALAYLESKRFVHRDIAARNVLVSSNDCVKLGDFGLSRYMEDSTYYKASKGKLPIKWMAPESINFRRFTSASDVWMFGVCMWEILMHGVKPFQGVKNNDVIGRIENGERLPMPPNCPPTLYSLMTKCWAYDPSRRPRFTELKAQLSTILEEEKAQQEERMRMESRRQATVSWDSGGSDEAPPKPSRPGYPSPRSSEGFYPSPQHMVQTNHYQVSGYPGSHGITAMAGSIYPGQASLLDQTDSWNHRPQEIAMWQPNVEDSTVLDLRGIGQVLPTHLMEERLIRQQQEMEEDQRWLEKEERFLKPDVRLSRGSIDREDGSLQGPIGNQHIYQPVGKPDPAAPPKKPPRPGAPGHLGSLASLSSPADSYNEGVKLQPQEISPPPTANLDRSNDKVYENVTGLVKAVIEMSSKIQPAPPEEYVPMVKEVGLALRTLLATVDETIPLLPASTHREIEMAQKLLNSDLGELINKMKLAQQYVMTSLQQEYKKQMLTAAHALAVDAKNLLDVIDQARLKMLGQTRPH

[4] = tested on: Fibrinogen (Alexa647-labelled); assay: Alexa647-fibrinogen binding to printed small molecules – biochemical, small-molecule microarray, 635/667 nm fluorescence, artefact control for SMM control-protein annotation, profiling panel (AID 1131); settings: fibrinogen-A647 binding fluorescence, higher = more signal;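 note: z-score merges 667 nm fluorescence with per-spot signal-to-noise over triplicate slides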
[5] = molecular target: Follistatin (Homo sapiens) (UniProt P19883); assay: FST protein binding to printed compounds – biochemical, small-molecule microarray, 635/667 nm fluorescence, primary screen (AID 1132); settings: 635 nm fluorescence, higher = more signal
Follistatin (Homo sapiens), sequence (P19883 whole entry, looked up): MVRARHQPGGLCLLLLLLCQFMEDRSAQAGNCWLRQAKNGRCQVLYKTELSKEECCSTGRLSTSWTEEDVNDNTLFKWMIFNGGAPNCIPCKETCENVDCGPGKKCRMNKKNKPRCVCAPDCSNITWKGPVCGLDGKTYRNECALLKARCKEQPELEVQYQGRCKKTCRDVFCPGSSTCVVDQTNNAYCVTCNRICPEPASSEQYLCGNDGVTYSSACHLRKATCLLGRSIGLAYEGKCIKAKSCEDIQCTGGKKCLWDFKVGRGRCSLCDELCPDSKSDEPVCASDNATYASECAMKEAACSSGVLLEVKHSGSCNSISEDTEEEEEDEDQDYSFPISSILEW

[6] = molecular target: Fibroblast growth factor 2 (Homo sapiens) (UniProt P09038); assay: basic fibroblast growth factor binding to printed compounds – biochemical, small-molecule microarray, 635/667 nm fluorescence, primary screen (AID 1133); settings: FGF2, fluorescence 635/667, higher = more signal
Fibroblast growth factor 2 (Homo sapiens), sequence (P09038 whole entry, looked up): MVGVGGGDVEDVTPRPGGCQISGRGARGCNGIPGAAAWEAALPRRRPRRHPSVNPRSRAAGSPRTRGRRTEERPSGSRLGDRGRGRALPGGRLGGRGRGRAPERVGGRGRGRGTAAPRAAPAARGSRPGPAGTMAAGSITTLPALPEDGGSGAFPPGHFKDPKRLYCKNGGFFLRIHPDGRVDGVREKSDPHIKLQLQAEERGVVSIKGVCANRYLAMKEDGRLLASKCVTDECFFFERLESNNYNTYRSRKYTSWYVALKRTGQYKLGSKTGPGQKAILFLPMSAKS

[7] = JC-1 mitochondrial potential readout, lung cancer cells – cell-based, A549, JC-1 fluorescence, basal, 24 h, 100 nL, profiling panel (AID 1138); settings: higher = more signal;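 note: A549 lung adenocarcinoma cells under basal conditions with no added stimulus; test concentration not given here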
Lefty1 = Lefty1 protein binding to printed compounds – biochemical, small-molecule microarray, 635/667 nm fluorescence, primary screen (AID 1139); settings: fluorescence 635/667, higher = more signal
[8] = tested on: wheat germ agglutinin (Triticum aestivum), Alexa647-labelled; assay: Alexa647-WGA lectin binding to printed small molecules – biochemical, small-molecule microarray, 635/667 nm fluorescence, artefact control for SMM control-protein annotation, profiling panel (AID 1140); settings: WGA-A647 binding, 635 nm fluorescence, higher = more signal;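 note: score merges 667 nm feature emission with signal to noise over triplicate slides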
[9] = molecular target: Luciferin 4-monooxygenase (Photinus pyralis) (UniProt P08659); assay: inhibition of purified Photinus pyralis luciferase – biochemical, luminescence, purified enzyme, 2006 set, primary screen (AID 1141); settings: purified firefly luciferase, SteadyGlo luminescence, 30 min; higher = more signal, called active from +8 up or from −8 down;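 note: cell-free assay with purified firefly luciferase at 100 ng per well in PBS; test concentration not given here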
Luciferin 4-monooxygenase (Photinus pyralis), sequence (P08659 whole entry, looked up): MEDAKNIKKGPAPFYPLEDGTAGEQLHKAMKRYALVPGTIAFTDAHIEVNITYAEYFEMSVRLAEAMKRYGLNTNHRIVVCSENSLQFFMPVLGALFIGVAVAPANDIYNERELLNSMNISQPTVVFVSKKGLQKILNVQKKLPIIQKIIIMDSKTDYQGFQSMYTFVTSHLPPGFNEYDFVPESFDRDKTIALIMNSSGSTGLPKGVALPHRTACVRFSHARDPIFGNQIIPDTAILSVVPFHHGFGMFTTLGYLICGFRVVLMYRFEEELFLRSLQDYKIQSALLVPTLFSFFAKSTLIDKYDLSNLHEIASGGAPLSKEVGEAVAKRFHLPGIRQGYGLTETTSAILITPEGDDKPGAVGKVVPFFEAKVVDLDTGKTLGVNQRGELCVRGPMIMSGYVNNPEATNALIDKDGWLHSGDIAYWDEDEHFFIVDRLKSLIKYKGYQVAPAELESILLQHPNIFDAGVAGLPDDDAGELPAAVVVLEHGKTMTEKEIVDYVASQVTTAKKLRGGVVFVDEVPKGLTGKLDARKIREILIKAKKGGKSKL

[10] = tested on: Wnt5a (protein binding on small-molecule microarray); assay: small molecules binding Wnt5a protein – biophysical, small-molecule microarray, 635/667 nm fluorescence, primary screen (AID 1142); settings: 635 nm fluorescence, higher = more signal;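 note: fluorescence read at 667 nm with signal to noise per printed feature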
[11] = ATP-based viability of Huh7 replicon cells – cell-based, CellTiter-Glo luminescence, basal, 48 h, cytotoxicity control for HCV replication inhibitor project, primary screen (AID 1143); settings: higher = more signal, called active from +8 up or from −8 down;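 note: Huh7 hepatoma cells carrying a hepatitis C replication reporter with no stimulus; test concentration not given here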
[12] = Pseudomonas biofilm growth suppression – PAO1 strain, BacTiter-Glo luminescence, LB-PBS, primary screen (AID 1144); settings: P. aeruginosa PAO1 biofilm, 12 h, higher = more signal
[13] = basal CRE-LacZ reporter activity in PC12 – cell-based, unstimulated, primary screen (AID 1145); settings: no forskolin, luminescence, 4.5 h, higher = more signal, called active from +8 up or from −8 down
[14] = forskolin-driven CRE-LacZ activity in PC12 – cell-based, CRE-LacZ reporter, forskolin-stimulated, primary screen (AID 1146); settings: luminescence, 4.5 h, higher = more signal, called active from +8 up or from −8 down;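 note: PC12 cells with 6xCRE LacZ reporter stimulated by forskolin 10 µM; beta-galactosidase reporter signal reflecting CREB driven transcription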
[15] = molecular target: Streptavidin (Streptomyces avidinii) (UniProt P22629); assay: compounds binding control protein streptavidin – biophysical, small-molecule microarray, 635/667 nm fluorescence, artefact control for SMM compound annotation, primary screen (AID 1147); settings: higher = more signal;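 note: signal reflects streptavidin binding to arrayed compounds as a control protein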
Streptavidin (Streptomyces avidinii), sequence (P22629 whole entry, looked up): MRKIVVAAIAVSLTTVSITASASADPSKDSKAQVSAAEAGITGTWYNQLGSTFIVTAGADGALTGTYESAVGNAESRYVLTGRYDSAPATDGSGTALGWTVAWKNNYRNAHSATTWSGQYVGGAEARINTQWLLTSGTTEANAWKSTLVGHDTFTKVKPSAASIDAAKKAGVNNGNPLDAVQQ

[16] = probe aInhba binding on compound microarray – biochemical, small-molecule microarray, 635/667 nm fluorescence, primary screen (AID 1148); settings: higher = more signal;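 note: score merges 667nm spot fluorescence with signal-to-noise for antibody binding to printed compounds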
Torsin-1A (Homo sapiens) [17] = molecular target: Torsin-1A (Homo sapiens) (UniProt O14656); assay: TOR1A wild-type binding on microarray – cell lysate, small-molecule microarray, lysate, 635/667 nm, primary screen (AID 1149); settings: COS7 hTOR1A-WT lysate, 635 nm fluorescence, higher = more signal
Torsin-1A (Homo sapiens), sequence (O14656 whole entry, looked up): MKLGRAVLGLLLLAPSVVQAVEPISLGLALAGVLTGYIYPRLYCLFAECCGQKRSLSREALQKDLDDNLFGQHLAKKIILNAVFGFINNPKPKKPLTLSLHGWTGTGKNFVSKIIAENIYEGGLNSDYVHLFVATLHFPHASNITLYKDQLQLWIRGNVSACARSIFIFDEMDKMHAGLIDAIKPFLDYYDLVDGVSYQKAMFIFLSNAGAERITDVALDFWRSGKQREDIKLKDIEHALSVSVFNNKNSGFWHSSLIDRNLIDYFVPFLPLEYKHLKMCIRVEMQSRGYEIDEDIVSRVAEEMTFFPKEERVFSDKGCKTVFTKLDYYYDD

Torsin-1A (Homo sapiens) [18] = molecular target: Torsin-1A (Homo sapiens) (UniProt O14656); assay: torsin A mutant lysate binding on microarrays – cell lysate, small-molecule microarray, COS7 lysate, 635/667 nm fluorescence, primary screen (AID 1150); settings: COS7 hTOR1A mutant lysate, 635 nm fluorescence, higher = more signal;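 note: score pools 667 nm emission and signal to noise measuring lysate protein binding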
[19] = tested on: Sonic hedgehog protein (Shh); assay: Sonic hedgehog microarray binding compounds – biochemical, small-molecule microarray, 635/667 nm fluorescence, primary screen (AID 1151); settings: 635 nm fluorescence, higher = more signal;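 note: Shh protein binding to compounds spotted on small-molecule microarray slides; score combines spot fluorescence intensity with signal-to-noise across triplicate slides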

Structure (SMILES)	composite z-score [1]	composite z-score [2]	composite z-score [3]	composite z-score [4]	composite z-score [5]	composite z-score [6]	z-score [7]	composite z-score (Lefty1)	composite z-score [8]	z-score [9]	composite z-score [10]	z-score [11]	z-score [12]	z-score [13]	z-score [14]	composite z-score [15]	composite z-score [16]	composite z-score (Torsin-1A (Homo sapiens) [17])	composite z-score (Torsin-1A (Homo sapiens) [18])	composite z-score [19]
C[N+](C)(C)CCCCCCNC(=O)[C@@H]1C[C@@H]2C(=O)N3CCC[C@H]3C(=O)N2[C@@H]1c1cccc(OCCO)c1	1.06	0.049	0.622	-1.47	1.27	0.941	-0.518	0.915	-0.122	0.688 (inactive)	-0.0544	-0.345 (inactive)	-1.34 (inactive)	-1.34 (inactive)	0.27 (inactive)	-1.05	-0.0754	-0.383	0.624	2.25
COCCCNC(=O)[C@@]1(CCS(=O)(=O)c2ccccc2)N=C(c2ccc(OCCCO)cc2)O[C@H]1c1ccccc1	2.98	1.25	0.746	0.878	0.695	0.426	2.39	-0.854	0.716	-1.79 (inactive)	0.68	-1.7 (inactive)	-0.701 (inactive)	0.951 (inactive)	0.353 (inactive)	0.188	0.38	1.45	2.73	-0.766
CC(C)CON=C1[C@H]2CCn3c(=O)n(-c4ccccc4)c(=O)n3[C@H]2[C@H](O)[C@@H]2O[C@H]12	0.0684	0.118	0.164	0.571	0.504	1.03	-0.0655	0.475	0.201	-0.408 (inactive)	0.134	0.893 (inactive)	0.291 (inactive)	0.797 (inactive)	0.148 (inactive)	-0.142	-0.102	0.235	0.189	0.445
CCCNC(=O)OC[C@H]1O[C@H](CCON=C2[C@H]3CCn4c(=O)n(-c5ccccc5)c(=O)n4[C@H]3[C@H](O)[C@@H]3O[C@H]23)C=C[C@@H]1Oc1ccc(OC)cc1	-0.429	0.281	0.172	0.297	0.146	0.409	-0.0269	0.502	0.201	0.0766 (inactive)	0.14	-0.0238 (inactive)	1.01 (inactive)	0.899 (inactive)	0.301 (inactive)	-0.28	0.0294	0.0932	0.565	0.572
CCOC(=O)NN=C1C[C@@H](O)[C@@H](O)[C@@H]2[C@@H]3C(=O)N(C(C)(C)C)C(=O)[C@@H]3CC[C@@H]12	-0.889	-0.461	0.291	-0.417	-0.686	0.638	0.0179	-0.519	-1.19	0.413 (inactive)	-0.263	0.312 (inactive)	0.125 (inactive)	-0.0246 (inactive)	0.244 (inactive)	-0.784	-0.0849	0.527	0.541	-0.36
